Laboratory results: the supplement of paper PMC12297408
Where a name gives a salt, the structure may show the parent alone. In all, about 1,300 compounds went through this assay and about 40 (3%) showed activity. The full list was thinned out, with actives kept by preference. A number with no mark means an inactive call.

Test system: Plasmodium falciparum NF54/iGP1_RE9H ulg8 stage V gametocytes
Experiment: gametocyte viability (luciferase signal relative to DMSO control) (% of DMSO control); higher = less gametocytocidal activity, active = 50 or less
Details: exposure time: 72 h
In short: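 Viability was calculated relative to the mean of DMSO vehicle wells on each plate. Day-12 stage V gametocytes of line NF54/iGP1_RE9Hulg8 (~2.5% gametocytemia, 3% hematocrit, 0.5% Albumax II medium) were exposed in 96-well plates to compounds at final 10 µM or 1 µM, one well each, for 72 h at 37 °C. Luminescence was then read on an IVIS Lumina II after D-luciferin addition.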

Which results are given for CN1[C@@H]2CC[C@H]1C[C@@H](OC(=O)[C@H](CO)c1ccccc1)C2 [Hyoscyamine (L)]?
gametocyte viability (concentration: 1 µM): 86.7; gametocyte viability (concentration: 10 µM): 91.7

CC[C@@]1([C@@H]2O[C@@H]([C@H]3O[C@@](O)(CO)[C@H](C)C[C@@H]3C)C[C@@H]2C)CC[C@H]([C@]2(C)CC[C@]3(C[C@H](O)[C@@H](C)[C@@H]([C@@H](C)[C@@H](OC)[C@H](C)C(=O)O)O3)O2)O1 [Monensin sodium salt] was tested. Which gametocyte viability (concentration: 1 µM) did it give?
Its gametocyte viability is 28.8 (active).

What about the gametocyte viability (concentration: 10 µM) of the same compound?
The gametocyte viability was 0.676 (active).

With CCN[C@@H](C)Cc1cccc(C(F)(F)F)c1 [Dexfenfluramine hydrochloride] as the compound, how does the gametocyte viability (concentration: 1 µM) read?
Its gametocyte viability is 95.2.

And the gametocyte viability (concentration: 10 µM)?
The gametocyte viability was 90.6.

How did the gametocyte viability (concentration: 1 µM) turn out when C[C@@H]1O[C@@H](O[C@@H]2C=C3CC[C@@H]4[C@H](CC[C@]5(C)[C@@H](c6ccc(=O)oc6)CC[C@]45O)[C@@]3(C)CC2)[C@H](O)[C@H](O)[C@H]1O [Proscillaridin A] was run?
The gametocyte viability was 81.2.

What about the gametocyte viability (concentration: 10 µM) of the same compound?
The gametocyte viability was 76.2.

What does the source list for CCNCC(O)c1cccc(O)c1 (centres undefined) [Etilefrine hydrochloride]?
gametocyte viability (concentration: 1 µM): 87.9; gametocyte viability (concentration: 10 µM): 90.2

C#C[C@]1(O)CC[C@H]2[C@@H]3CCC4=CC(=O)CCC4=C3C=C[C@@]21CC [Gestrinone] was tested. Which gametocyte viability (concentration: 1 µM) did it give?
The gametocyte viability was 86.6.

What about the gametocyte viability (concentration: 10 µM) of the same compound?
Its gametocyte viability is 74.2.

Which results are given for C[C@]12CCC(=O)C=C1C=C[C@@H]1[C@@H]2CC[C@@]2(C)[C@H]1CC[C@@]2(O)CCC(=O)O [Canrenoic acid potassium salt]?
gametocyte viability (concentration: 1 µM): 83.5; gametocyte viability (concentration: 10 µM): 82.3

Which gametocyte viability (concentration: 1 µM) does the source give for C[C@]12CC[C@H](O)C[C@H]1CC[C@@H]1[C@@H]2C[C@@H](O)[C@]2(C)[C@@H](C3=CC(=O)OC3)CC[C@]12O [Digoxigenin] here?
Its gametocyte viability is 74.9.

And the gametocyte viability (concentration: 10 µM)?
The gametocyte viability was 72.3.

For O[C@@H]1CCCC[C@H]1N1CCC(c2ccccc2)CC1 [L(-)-vesamicol hydrochloride], which gametocyte viability (concentration: 1 µM) is on record?
Its gametocyte viability is 91.8.

What about the gametocyte viability (concentration: 10 µM) of the same compound?
The gametocyte viability was 84.9.

C=CC[C@]1(O)CC[C@H]2[C@@H]3CCC4=CC(=O)CCC4=C3C=C[C@@]21C [Altrenogest] was tested. Which gametocyte viability (concentration: 1 µM) did it give?
The gametocyte viability was 56.8.

And the gametocyte viability (concentration: 10 µM)?
The gametocyte viability was 33.1 (active).

Which gametocyte viability (concentration: 1 µM) does the source give for CN(C)[C@@H]1C(=O)C(C(N)=O)=C(O)[C@@]2(O)C(=O)C3=C(O)c4c(O)ccc(Cl)c4[C@@](C)(O)[C@H]3C[C@@H]12 [Chlortetracycline hydrochloride] here?
Its gametocyte viability is 88.2.

And the gametocyte viability (concentration: 10 µM)?
Its gametocyte viability is 88.7.

Which gametocyte viability (concentration: 1 µM) does the source give for C[C@]12COC(=O)C[C@@H]1CC[C@@H]1[C@@H]2CC[C@@]2(C)[C@H]1CC[C@]2(C)O [Oxandrolone] here?
The gametocyte viability was 81.4.

What about the gametocyte viability (concentration: 10 µM) of the same compound?
Its gametocyte viability is 78.9.
